Compounds without any hit were thinned out: in the full panel of roughly 83,000, 20% have a hit.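 Each cell line was grown in a 96-well plate and treated with one concentration of compound for 48 hours. Values below 10 were considered active.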 Values without a mark were called inactive. Calls of active or inactive are those of the source.

Test systems include HCT-15 colon; HT29 colon; SNB-75 CNS; SNB-19 CNS; U251 CNS; PC-3 prostate; SK-MEL-5 melanoma; UACC-62 melanoma; LOX IMVI melanoma; SK-MEL-28 melanoma.
What all share (experiment): NCI-60 one-dose screen, 48 h (100 = growth as untreated, 0 = no growth, -100 = all killed)
Common to all, as to conditions: 10 µM unless noted

Turning to `Cc1nc([C@H]2CC[C@H]3[C@@H]4CCC5=CC(=O)CC[C@]5(C)[C@H]4CC[C@]23C)cs1`, the growth in the experiment on HCT-15 colon is 75.2%; in the experiment on HT29 colon it was 62.2%; with SNB-75 CNS, 104%; with SNB-19 CNS, 91.3%; in the experiment with U251 CNS it was 66%; with PC-3 prostate, 19.6%. Besides, the growth in the experiment on SK-MEL-5 melanoma was 24.7%; with UACC-62 melanoma, 59.4%; in the experiment with LOX IMVI melanoma it was 56.5%; in the experiment with SK-MEL-28 melanoma, 93.4%.
As to `Cc1cc(C)c2c(n1)sc1c(Nc3ccc(Cl)cc3Cl)ncnc12`, the growth was 46.2% in the experiment with HCT-15 colon; 38.9% in the experiment on HT29 colon; 39.7% in the experiment with SNB-75 CNS; 32.4% with SNB-19 CNS; 25% in the experiment on U251 CNS; 50.9% in the experiment on PC-3 prostate. The growth with SK-MEL-5 melanoma is 25.5%; in the experiment with UACC-62 melanoma it was 15.6%; in the experiment on LOX IMVI melanoma it was 10.2%; in the experiment with SK-MEL-28 melanoma, 61.4%.
Regarding `COc1ccc(C2CC(c3cccc(Nc4ccnc5cc(Cl)ccc45)c3)=NN2c2ccccc2)cc1` (stereo not given), the growth with HCT-15 colon was 46.6%; in the experiment with HT29 colon it was 60.8%; with SNB-75 CNS, 62.5%; in the experiment with SNB-19 CNS, 78.3%; with U251 CNS it was 65.4%; with PC-3 prostate, 67.5%. The growth in the experiment with SK-MEL-5 melanoma was 39.1%; with UACC-62 melanoma, 29.5%; with LOX IMVI melanoma, 49%; in the experiment on SK-MEL-28 melanoma, 84.9%.
In the case of `Clc1ccc2c(c1)-c1ccccc1C1=NCCN12`, the growth with HCT-15 colon was 20%; in the experiment with HT29 colon, 4.08% (active); with SNB-75 CNS, 49.5%; in the experiment with SNB-19 CNS, 41.6%; with U251 CNS, 25%; in the experiment on PC-3 prostate, 28.5%. In addition, the growth with SK-MEL-5 melanoma is 19.9%; with UACC-62 melanoma it was 30.3%; with LOX IMVI melanoma, 11.7%; in the experiment with SK-MEL-28 melanoma, 43.2%.
Turning to `CC(OC(=O)Nc1cccc(Cl)c1)C(=O)O` (stereo not given), the growth was 104% in the experiment on HCT-15 colon; 102% in the experiment with HT29 colon; 84.6% in the experiment with SNB-75 CNS; 96.6% in the experiment with SNB-19 CNS; 102% in the experiment with U251 CNS; 93% in the experiment with PC-3 prostate. For the same compound, the growth in the experiment on SK-MEL-5 melanoma was 107%; in the experiment with UACC-62 melanoma, 91.8%; in the experiment on LOX IMVI melanoma, 96.9%; in the experiment with SK-MEL-28 melanoma, 112%.
On to `Cc1cc2nc3c(=O)[nH]c(=O)nc-3n(CC=O)c2cc1C`, for which the growth was 106% in the experiment on HCT-15 colon; 102% in the experiment with HT29 colon; 89.3% in the experiment with SNB-75 CNS; 99.8% in the experiment with SNB-19 CNS; 103% in the experiment with U251 CNS; 122% in the experiment on PC-3 prostate. In addition, the growth with SK-MEL-5 melanoma is 98.6%; with UACC-62 melanoma, 92.2%; with LOX IMVI melanoma it was 101%; with SK-MEL-28 melanoma, 117%.
For `CCCCNCC(O)c1cc2c(Cl)cc(Cl)cc2c2cc(C(F)(F)F)ccc12` (stereo not given), the growth in the experiment with HCT-15 colon was -60.4% (active); in the experiment on HT29 colon, -84.4% (active); with SNB-75 CNS, -87.6% (active); in the experiment on SNB-19 CNS, -71.5% (active); in the experiment on U251 CNS it was -95.5% (active); in the experiment with PC-3 prostate, -89.6% (active). In addition, the growth in the experiment on SK-MEL-5 melanoma was -35.4% (active); with UACC-62 melanoma, -84.4% (active); in the experiment on LOX IMVI melanoma, -77.8% (active); in the experiment with SK-MEL-28 melanoma it was -88.4% (active).
Regarding `c1ccc(C(CC2=NCCCN2)c2ccccc2)cc1`, the growth is 114% with HCT-15 colon; 102% in the experiment with HT29 colon; 86.2% in the experiment with SNB-75 CNS; 107% with SNB-19 CNS; 90.8% in the experiment on U251 CNS; 83.9% with PC-3 prostate. Also, the growth in the experiment with SK-MEL-5 melanoma was 105%; in the experiment with UACC-62 melanoma, 89.6%; with LOX IMVI melanoma it was 97.8%; in the experiment on SK-MEL-28 melanoma, 107%.
Take `COc1ccc(Nc2ncccc2C(=O)NCc2cn(Cc3cc(OC)cc(OC)c3)nn2)cc1`: the growth is 104% in the experiment on HCT-15 colon; 97.8% in the experiment with HT29 colon; 81.7% with SNB-75 CNS; 106% in the experiment on SNB-19 CNS; 98.6% in the experiment with U251 CNS; 90.9% in the experiment with PC-3 prostate. For the same compound, the growth in the experiment on SK-MEL-5 melanoma was 97.6%; with UACC-62 melanoma, 97.1%; with LOX IMVI melanoma, 96.5%; in the experiment with SK-MEL-28 melanoma, 113%.
As to `CCCCn1c(C)nc2cc(Nc3nc(Cl)nc4nc[nH]c34)ccc21`, the growth with HCT-15 colon is 90.7%; in the experiment with HT29 colon, 83.6%; with SNB-75 CNS it was 78.4%; in the experiment on SNB-19 CNS, 87.4%; in the experiment on U251 CNS, 77.2%; with PC-3 prostate, 59.7%. In addition, the growth in the experiment with SK-MEL-5 melanoma was 73.6%; in the experiment with UACC-62 melanoma, 73%; in the experiment with LOX IMVI melanoma, 90.4%; in the experiment on SK-MEL-28 melanoma, 99.4%.
In the case of `CCCCN(CCCC)CCCN=c1nc2c(c(N)n1-c1ccccc1)c(=S)n(-c1ccccc1)c(=S)n2-c1ccccc1`, the growth with HCT-15 colon was -73.3% (active); with HT29 colon, -63.3% (active); in the experiment on SNB-75 CNS it was -94.2% (active); in the experiment on SNB-19 CNS it was -87.4% (active); in the experiment with U251 CNS it was -100% (active); in the experiment on PC-3 prostate, -70.8% (active). For the same compound, the growth with SK-MEL-5 melanoma is -100% (active); in the experiment with UACC-62 melanoma, -99.4% (active); in the experiment with LOX IMVI melanoma, -89.7% (active); with SK-MEL-28 melanoma, -100% (active).
Regarding `COc1cc2c(cc1OC)C(=O)C(Br)CC2` (stereo not given), the growth with HCT-15 colon is 17.5%; with HT29 colon, 24.1%; with SNB-75 CNS it was 53%; in the experiment with SNB-19 CNS it was 85.3%; in the experiment on U251 CNS it was 54%; in the experiment with PC-3 prostate, 31.2%. The growth is 53.2% in the experiment on SK-MEL-5 melanoma, 33% in the experiment with UACC-62 melanoma, -0.506% (active) in the experiment on LOX IMVI melanoma and 67.7% with SK-MEL-28 melanoma.
For `CCCCCCCCCCC(C(O)c1ccccc1)N1CCCCC1` (stereo not given), the growth was 16.8% in the experiment with HCT-15 colon; -10.5% (active) in the experiment with HT29 colon; 63.1% with SNB-75 CNS; 43.7% with SNB-19 CNS; 28% in the experiment with U251 CNS; 25.7% in the experiment on PC-3 prostate. In addition, the growth with SK-MEL-5 melanoma was -94.3% (active); in the experiment with UACC-62 melanoma, -9.77% (active); in the experiment on LOX IMVI melanoma it was -30.5% (active); with SK-MEL-28 melanoma, -15.9% (active).

Values taken from PubChem BioAssay (NCI).
